# Hits are enriched below; roughly 7.8% of the tested compounds scored in any of these assays.
# HCMV inh: blocks human cytomegalovirus replication | HFF cells, HCMV-luciferase reporter, 72 h; hits give low values | activity change, negative = inhibition, % at 57.5 µM | 4.5% of 410,000 active | AID 1259415; in the data active = activity change below about -60%; inconclusive = no clear call, values can overlap the other calls; inactive = above about -39%
#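 Human foreskin fibroblasts infected with luciferase-reporter HCMV at MOI 1 PFU/cell, compounds at two doses. Luciferase measured 72 h post infection; normalized to buffer-only basal and Salinomycin (10uM) controls.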
# Vaccinia mCherry: inhibitors of vaccinia virus infection (mCherry reporter signal). Vaccinia virus mCherry reporter infection, fluorescence. Potency, µM (top dose mostly 36.5 µM), usual class: inhibitors. 0.63% of 310,000 active. AID 720579; calls by dose curve; tested in A549 cells; also: nearly all actives have a fitted effect of over 35% in size
# LASV entry inh: inhibitors of Lassa virus binding or cell entry; 1.2% of 300,000 active; AID 540256; Potency, µM (series often up to 37.9 µM), usual class: inhibitors; Lassa virus pseudotype entry inhibition, cell reporter; calls by dose curve; tested in HEK293 cells; also: nearly all actives have a fitted effect of over 50% in size
# HCV inh: inhibitors of hepatitis C virus infection; Huh7.5.1 HCVcc-Cre infection, luciferase reporter, 44 h; Potency, µM (highest dose often 41.8 µM), most hits filed as inhibitors; 3.4% of 340,000 active; active = well fitted inhibition curve with a large enough effect; inconclusive = small, poorly fitted or top-dose-only effect, or another doubt; inactive = no such curve, though single readings can be large or run the other way
#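 Antiviral activity was scored by luciferase reporter output from cells infected with HCVcc-Cre (~0.5 moi) in presence of compound, 44 h infection period, cells seeded 1,000/well 4 h prior.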
# Vaccinia Venus: vaccinia inhibition (Venus reporter). 0.46% of 330,000 active. Potency, µM (highest dose often 36.5 µM), most hits filed as inhibitors. Vaccinia virus Venus reporter expression, fluorescence; calls by dose curve; tested in A549 cells; also: nearly all actives have a fitted effect of over 30% in size
# Marburg entry inh: blocks Marburg virus binding to or entry into cells; Marburg virus pseudotyped entry inhibition, cell reporter; Potency, µM (series often up to 37.8 µM), most hits filed as inhibitors; 1.8% of 300,000 active; calls by dose curve; tested in HEK293 cells
# Hits are given with their value; . = inactive; ? = inconclusive; / = no result shown; ! = a repeat was not active; [ ] = another dose, or the depositor's remark.
SMILES,HCMV inh,Vaccinia mCherry,LASV entry inh,HCV inh,Vaccinia Venus,Marburg entry inh
Cc1cccc(OCC(=O)Nc2cccc3cccnc23)c1C,.,.,.,/,.,.
CCOc1ccc(S(=O)(=O)Nc2cc(OC)ccc2OC)cc1,-64,.,?,.,?,?
C=CCN1C(c2ccc(Br)cc2)=CS/C1=C(\C#N)c1nnc(N2CCOCC2)n1-c1ccccc1,.,.,?,.,.,?
CCN1C(Nc2ccccc2)=NC[C@@H]1Cc1ccccc1,.,.,/,.,.,/
Cn1c(=O)c2c(nc(NCCc3ccccc3)n2Cc2ccc(F)cc2)n(C)c1=O,.,?,/,?,?,/
CCCc1nc2sc3c(N4CCC(C)CC4)ncnc3c2c2c1CCCC2,.,.,?,/,.,?
NC(=S)N/N=C/c1ccccc1,.,5.6µM,.,.,?,.
O=C(Nc1cccc(C(F)(F)F)c1)n1cc(-c2ccccn2)c(N2CCOCC2)n1,-64,.,.,.,.,.
CCc1c(C#N)c(SCCC(=O)Nc2cccc(OC)c2)nc2c1C(=O)CC(C)(C)C2,.,/,.,10µM,.,.
CCCCNC(=O)N1CCN(c2ccnc3cc(Cl)ccc23)CC1,/,.,.,.,.,?
CCNC(=O)C1(C)CCCN1Cc1c(F)cccc1F (stereo not given),.,.,/,/,.,/
CCOc1ccc(Nc2cc(C)nc3ccc(C)cc23)cc1,-74,.,11µM,?,.,?
COC(=O)C1=C(C)N(CC#C[Si](C)(C)C)C(=O)N(C(C)=O)C1c1ccccc1 (stereo not given),/,/,/,/,/,.
CN(CC(=O)Nc1cccc(F)c1)C(=O)C1CC(=O)N(Cc2ccco2)C1 (stereo not given),.,.,.,.,.,.
COc1ccc(CC(=O)Nc2cccc(S(=O)(=O)N3CCCC3)c2)cc1OC,-85,/,/,4.5µM,/,/
Cc1ccc(Sc2ncccc2COC(=O)Nc2ccccc2)cc1,.,/,16µM,?,.,.
Cc1ccc(C)n1C1C(=O)N(C)c2ccc(OC(F)(F)F)cc21 (stereo not given),.,/,/,/,/,/
COC(=O)[C@@H]1CCCN1Cc1ccc2c(c1)CN(Cc1ccc3c(c1)CCO3)CCO2,/,.,/,/,.,/
Cc1ccc(-c2onc(C)c2C)cc1S(=O)(=O)N1CCc2ccccc21,?,.,.,/,?,/
O=C(Nc1ccc(F)cc1)c1ccc(Cn2nc(N3CCN(c4ccccc4)CC3)ccc2=O)o1,-62,.,?,/,?,/
C=Cc1ccc(Cn2c(C(=O)O)c(CNCc3ccc(F)cc3)c3ccc(C)cc32)cc1,-91,?,?,/,?,/
Clc1cccc(CN2CCN(Cc3ccco3)CC2)c1,.,.,?,.,.,.
CCOc1c(S(=O)(=O)NC2CC(C)(C)NC(C)(C)C2)ccc(Cl)c1Cl,.,.,.,?,.,10µM
Cc1cc(C)c2nc(N3CCCC(C(=O)NCc4ccccc4F)C3)sc2c1 (stereo not given),.,.,/,/,.,.
CCOC(=O)c1c(C)n(C)c2cc(Br)c(C)cc12,.,?,.,8.9µM,.,.
SMILES,HCMV inh,Vaccinia mCherry,LASV entry inh,HCV inh,Vaccinia Venus,Marburg entry inh
COc1ccc(/C(N)=N/OC(=O)c2ccco2)cc1,.,.,7.1µM,.,.,?
CCc1ccccc1NC(=O)CSc1nc2n[nH]c(C)c2c(=N)n1-c1cccc(OC)c1,.,/,.,?,/,?
COc1cc(OC)cc(-n2c(=O)c3ccccc3n(CC(=O)NCCc3ccc(OC)c(OC)c3)c2=O)c1,.,.,.,/,.,.
O=c1c2ccccc2nc(/C=C/c2cccnc2)n1CCc1ccccc1,-75,.[7.34 µM],?,.,.[7.34 µM],?
CCCn1cc(SCC(=O)Nc2ccc3c(c2)OCO3)c2ccccc21,-65.5,?,/,14.1µM,.,/
O=C(Nc1ccc(Cl)c(C(F)(F)F)c1)c1cc2nc(-c3ccc4c(c3)OCO4)cc(C(F)(F)F)n2n1,.,.,.,/,.,.
CN(Cc1ccccc1)C(=O)c1ccc(Nc2nc(C(N)Cc3ccc(C(F)(F)F)cc3)cs2)nc1 (stereo not given),-98,.,/,/,?,/
CCS(=O)(=O)c1nc(S(=O)(=O)c2ccc(C)cc2)c(N2CCCC2)s1,.,.[7.34 µM],/,.,.[7.34 µM],/
COC(=O)[C@@]1(C)[C@H]2C(=O)N(C)C(=O)[C@H]2[C@H]2CN=C(SCc3ccc(Cl)cc3)N21,.,.,/,4.47µM,.,/
Cc1sc(NC(=O)c2ccco2)c(C(c2ccc(F)cc2)N2CCN(C)CC2)c1C (stereo not given),/,.,?,.,.,6.31µM
CC(CNC(=O)CCCn1c(=O)c2cccn2c2ccc(F)cc21)c1ccccc1 (stereo not given),.,.,.,/,.,/
CC1CCc2sc(C(=O)N(C)CC(=O)Nc3ccc(N4CCOCC4)cc3)cc2C1 (stereo not given),-68.4,.,.,.,.,.
CS(=O)(=O)c1ccc(C(=O)NCCN2C(=O)S/C(=C\c3cccnc3)C2=O)cc1[N+](=O)[O-],-114,/,21µM,?,/,10µM
COc1ccc(-c2ccc(SC)nn2)cc1,.,.,3.55µM,.,.,?
COc1ccc(CNCCCSc2ncccn2)cc1OC,.,/,/,.,/,/
O=C1CC(c2cc(Br)ccc2F)c2cc3c(cc2N1)CCC3 (stereo not given),-73,/,?,?,/,?
Cc1sc(NC(=O)c2ccccc2)c(C(c2ccc(Cl)cc2)N2CCN(CCO)CC2)c1C (stereo not given),.,?,?,?,?,?
CCc1c(C#N)c(SCCC(=O)Nc2ccc(F)cc2)nc2c1C(=O)CC(C)(C)C2,-96,/,?,11µM,?,?
COc1ccc(-n2c(CNC(=O)c3c(-c4ccccc4)noc3C)nnc2SC)cc1,/,.,/,/,.,/
CCOCCCn1cc(C(=O)c2cc(Br)ccc2O)cc(C#N)c1=O,.,.,?,.,.,.
CCC(C)(C)NS(=O)(=O)c1cc(-c2cc(C)no2)ccc1C,.,.,.,/,.,/
NC(=Nc1ccc(N)cc1)C(N)=Nc1ccc(N)cc1,-65,?,.,.,.,?
CCOC(=O)c1c(NC(=O)COc2ncnc3ccccc23)sc(C(C)=O)c1C,.,.,.,7.1µM,.,.
CCOc1ccc(NC(=S)NNC(=O)c2cc(Br)ccc2Cl)cc1,.,.,.,.,.,.
CC(=O)c1cc2ccccc2c2ccccc12,/,.,/,/,.,/
CCCCCCOC(=O)C(C#N)c1nc2ccccc2nc1N1CCN(CC)CC1 (stereo not given),.,.,?,.,.,4.6µM
FC(F)(F)c1ccccc1Cc1c(-c2ccco2)nc2ccc(Cl)cn12,-109.9,.,/,/,.,/
CN(Cc1ccccc1)C(=O)c1ccc(Nc2nc(C(N)Cc3ccccc3)cs2)nc1 (stereo not given),.,.,/,/,.,/
Clc1ccc2c(c1)N=C(N1CCNCC1)c1ccccc1N2,/,?,?,/,.,?

# Source: PubChem
